Screens deposited in PubChem BioAssay by National Center for Advancing Translational Sciences (NCATS).
TDP1 cell noCPT: qHTS for Inhibitors of human tyrosyl-DNA phosphodiesterase 1 (TDP1): qHTS in cells in absence of CPT; Potency, µM (titrated, usually from 46.2 µM), without a hit: at the top dose activity change, negative = growth inhibition, most hits filed as inhibitors; DT40 Tdp1-/- hTDP1 cells, no CPT, ATP luminescence, 48 h; 420,000 tested, 15% active; AID 686978, 2013; note: potency is the fitted concentration of half-maximal effect; nearly all actives have a fitted effect of over 55% in size
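Stably hTDP1-transfected Tdp1-null chicken DT40 cells were treated with library compounds minus camptothecin and grown for at least 48 hr at 37 °C, after which cellular ATP was quantified by luminescence.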
Gal4-VP16 FLuc: Gal4-VP16 reporter inhibition counter-screen; Drosophila S2 Gal4-VP16 UAS-luciferase, luminescence, 20 h; Potency, µM (series often up to 53.6 µM), without a hit: at the highest dose activity, negative = inhibition, hits mostly inhibitors; 310,000 tested, 3.5% active; AID 2546;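 note: Gal4-VP16 expression switched on by copper sulfate through the metallothionein promoter; potency is the fitted concentration of half-maximal effect; nearly all actives have a fitted effect of over 50% in size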
IL1B secr inh: inhibitors of inflammasome signaling (IL-1 beta secretion) | 360,000 tested, 4.7% active | THP-1 LPS/ATP IL-1B secretion, AlphaLISA, 16 h; stronger effect = lower value | AID 743279 | activity change, % at 57.5 µM; in the data active = activity change below about -50%; inconclusive = mostly about -30% to -49%
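THP-1 cells pretreated 1 hr with compounds (up to 57.5 uM final), then stimulated with LPS (250 ng/mL final) plus ATP (1.25 mM final); secreted IL-1B measured by AlphaLISA after 16 hr, decreased signal indicating inhibition.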
RORgamma inh: inhibitors of mouse ROR gamma transcriptional activity. AID 2551. Potency, µM (titrated, usually from 53.6 µM), without a hit: at the top dose activity change, negative = inhibition, actives largely listed as inhibitors. Drosophila S2 Gal4-RORgamma UAS-luciferase reporter, 20 h. 310,000 tested, 5.4% active; note: potency is the fitted concentration of half-maximal effect; nearly all actives have a fitted effect of over 60% in size
Target sequence (P51450 whole entry, looked up, the tested form may be a part): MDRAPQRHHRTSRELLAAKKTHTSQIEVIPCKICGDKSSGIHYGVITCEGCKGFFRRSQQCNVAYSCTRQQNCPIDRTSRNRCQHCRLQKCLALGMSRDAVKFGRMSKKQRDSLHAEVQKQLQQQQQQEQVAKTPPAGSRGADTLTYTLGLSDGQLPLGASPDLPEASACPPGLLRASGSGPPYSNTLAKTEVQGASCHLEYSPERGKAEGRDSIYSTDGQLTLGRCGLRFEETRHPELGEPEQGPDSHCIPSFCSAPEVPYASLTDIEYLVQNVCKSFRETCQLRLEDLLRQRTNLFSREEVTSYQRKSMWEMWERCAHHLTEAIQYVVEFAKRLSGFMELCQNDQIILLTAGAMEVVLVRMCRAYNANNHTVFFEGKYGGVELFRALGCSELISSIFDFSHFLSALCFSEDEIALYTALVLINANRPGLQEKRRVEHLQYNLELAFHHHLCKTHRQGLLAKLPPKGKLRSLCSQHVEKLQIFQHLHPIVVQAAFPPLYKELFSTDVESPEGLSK
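Luciferase reporter read in Schneider cells carrying Gal4-RORγ (mouse) and UAS-Photinus luciferase; cells given compound 1 h before 700 uM copper sulfate induction, then incubated 20 h at ambient temperature.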
DT40 TDP1 CPT: DT40-hTDP1 cell growth loss with CPT | chicken DT40 Tdp1-/-;hTDP1 cells + 20 nM CPT, ATP luminescence, 48 h | AID 686979 | Potency, µM (titrated, usually from 46.2 µM), without a hit: top-dose activity change, negative = growth inhibition, hits mostly inhibitors | 420,000 tested, 12% active; note: potency is the fitted concentration of half-maximal effect; nearly all actives have a fitted effect of over 55% in size
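Cell growth measured by CellTiter-Glo luminescence after a minimum 48 h, 37 C compound exposure with 20 nM CPT in Tdp1-knockout DT40 cells stably expressing hTDP1, seeded 400/well; qHTS titration format.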
ELG1 DNA repair: ELG1-dependent DNA repair inhibition; 330,000 tested, 2.3% active; HEK293T ELG1-luciferase reporter, luminescence, 16 h; DNA damage induced by 5-fluorouridine; Potency, µM (titrated, usually from 46.1 µM), inactives show at the highest dose activity change, negative = inhibition, hits mostly inhibitors; note: potency is the fitted concentration of half-maximal effect; nearly all actives have a fitted effect of over 55% in size
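Reporter activity after DNA damage by 5-fluorouridine is monitored. Compound-treated cells incubate 16 hr at 37 °C, then ONE-Glo is added for 30 min before luminescence reading.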
The depositor's hits bear a star; u = inconclusive; x = not tested or not shown; [ ] = remark or other dose. Compounds with a hit are over-represented: about 21% of the library has one in this group of screens. Unless noted, calls come from the whole dose curve; as a rule, active = well fitted curve in the direction sought with a large enough effect; inconclusive = small, poorly fitted or top-dose-only effect, or another doubt; inactive = no such curve, though single readings can be large; an effect the other way counts as inactive or inconclusive. % is set by controls: 0 for no effect and ±100 for the full control effect.

SMILES	TDP1 cell noCPT	Gal4-VP16 FLuc	IL1B secr inh	RORgamma inh	DT40 TDP1 CPT	ELG1 DNA repair
O=c1[nH]ccc2c(O)cccc12	21µM*	x	37	x	u	x
COc1cc(C(=O)NCc2ccc3c(c2)CCN3C(=O)c2ccc(Cl)cc2)cc(OC)c1OC	15µM*	x	x	x	23µM*	x
COc1cccc(C(=O)NC(=S)Nc2ccc([N+](=O)[O-])cc2C)c1	u	u	0	7.1µM*	u	13%
O=S1(=O)CC(N2CCCC2)CN1Cc1cn(Cc2cccc(C(F)(F)F)c2)nn1 (stereo not drawn)	-16%	x	-16	x	-2%	x
CO[C@H]1C=CO[C@@]2(C)Oc3c(C)c(O)c4c(O)c(cc(O)c4c3C2=O)NC(=O)/C(C)=C\C=C/[C@H](C)[C@H](O)[C@@H](C)[C@@H](O)[C@@H](C)[C@H](OC(C)=O)[C@@H]1C	-12%	x	x	x	-4%	x
COc1cc(OC)c2c(C)c(CC(=O)N3CCCCC3)c(=O)oc2c1	-22%	x	x	x	8%	x
COc1ccccc1P(=O)(Cc1ccccc1[N+](=O)[O-])c1ccccc1 (stereo not drawn)	15µM*	1%	-10	11%	u	u
O=C(NNc1nc2cc3c(cc2s1)OCO3)c1cccc(F)c1	u	u	10	4.5µM*	u	u
COc1ccc2c(c1)C(=NO)c1cc(OC)ccc1-2	u	2%	u	34%	u	-7%
COc1ccc(-c2csc(NC(=O)C3CC(=O)N(Cc4ccccc4)C3)n2)cc1OC (stereo not drawn)	u	-2%	-59*	3%	u	12µM*
Cc1ccc(S(=O)(=O)N(C)C[C@H]2OCCCC[C@@H](C)Oc3ccc(NC(=O)Cc4ccccc4)cc3C(=O)N([C@H](C)CO)C[C@@H]2C)cc1	u	x	-5	x	u	x
CCc1cccc(NC(=O)Cn2c(=O)n(-c3cccc(Cl)c3)c(=O)c3c2c2cc(C)ccc2n3C)c1	-17%	x	x	x	-9%	x
COC(=O)c1ccc(NC(=O)CSc2cn(CC(=O)N3CCCCCC3)c3ccccc23)cc1	18µM*	x	x	x	u	x
Cc1ccccc1OCc1nnc(SCC(=O)Nc2ccc3nc(SCC(=O)NC(C)(C)C)sc3c2)n1C	u	-13%	-11	43%	18µM*	u
CCCn1c(N)c(C(=O)CSc2nncs2)c(=O)[nH]c1=O	-17%	x	0	x	-9%	1%
Cc1nc2ccc(C(=O)NCCCN3CCCC3=O)cn2c1N(C)C(=O)CCc1ccccc1	-22%	x	-9	x	1%	x
CCOc1ccc(-c2c(C(=O)N/N=C/c3ccc(C)cc3)nnn2-c2nonc2N)cc1	u	-10%	10	-33%	1.6µM*	-6%
COc1cc(C(=O)Nc2nncs2)cc(OC)c1OC	19%	-1%	29	-16%	3%	8%
COc1ccc(C2N(S(=O)(=O)c3ccc(C)cc3)CCN2S(=O)(=O)c2ccc(C)cc2)cc1	u	13%	0	-69%	u	-18%
Cc1ccc(C(=O)N2CC(=O)Nc3ccc(F)cc3C2c2ccccc2)cc1 (stereo not drawn)	-25%	10%	-3	22%	1%	-1%
CCC(C)Cn1c(/C=C/c2ccccc2)nc2ccccc21 (stereo not drawn)	9.2µM*	x	x	x	9.2µM*	x
COc1ccc(NC(=O)CN2C(=O)NC(C)(Cc3ccc(OC)c(OC)c3)C2=O)cc1 (stereo not drawn)	-3%	x	21	x	1%	x
Cc1cccc(CNC(=O)CCCn2c(=O)c3cccn3c3ccc(F)cc32)c1	23µM*	x	x	x	u	x
COc1ccc(N2C(=O)C3CCCN3C2=S)cc1 (stereo not drawn)	u	-14%	-15	3%	-16%	1%
O=C(CSc1ccc(Cl)cc1)Nc1cccc(-c2nc3ccccc3[nH]2)c1	10µM*	10µM*	-9	u	9.2µM*	u
SMILES	TDP1 cell noCPT	Gal4-VP16 FLuc	IL1B secr inh	RORgamma inh	DT40 TDP1 CPT	ELG1 DNA repair
CCCCNC(=O)C1(C)CCC(=O)N1c1cc(C(C)(C)C)nn1C (stereo not drawn)	5%	x	5	x	-2%	x
Cc1ccc(/C=C2/NC(=O)N(c3ccccc3)C2=O)o1	16µM*	u	0	-44%	10µM*	u
Cc1cccc(C)c1OCC(=O)Nc1cccc(S(=O)(=O)N2CCCC2)c1	13µM*	x	-25	x	u	-26%
CC(=O)Nc1ccc(S(=O)(=O)N2CCN(c3cc4c(cc3[N+](=O)[O-])n(C)c(=O)n4C)CC2)cc1	18µM*	u	-11	19%	u	0%
COc1ccc2[nH]c3c(=O)n(CCCCC(=O)N4CCCC4)c(=S)[nH]c3c2c1	-22%	-1%	0	-21%	u	u
O=C(Cn1c(=O)n2nc(-c3cccc(F)c3)nc2c2ccccc21)NCc1ccc(Cl)cc1	-4%	x	x	x	-2%	x
CCCNC(=O)c1cc2c(c(-c3cccc(-c4ccc(F)cc4)c3)n1)[C@H](CCO)N(S(=O)C(C)(C)C)C2 (stereo partly drawn)	23µM*	x	u	x	u	x
CCOC(=O)CSc1nc2ccc(N3CCOCC3)cc2c(=O)n1Cc1ccccc1	-58%	u	12	13µM*	u	u
CCN(CC)C(=O)CC(c1ccc(OC)cc1)c1c(O)cc(OC)cc1OC (stereo not drawn)	u	1%	-4	u	u	0%
O=C(N/N=C/c1ccco1)c1cc(Br)ccc1OCc1ccccc1	-17%	-17%	24	u	0%	-1%
COc1ccccc1CC(=O)N(CCC1=CCCCC1)c1c(N)n(Cc2ccccc2)c(=O)[nH]c1=O	-23%	x	4	x	-15%	12%
Cc1ccc(NC(=O)C(C)OC(=O)Cn2cnc3ccccc3c2=O)cc1 (stereo not drawn)	-9%	x	0	x	-9%	11%
COc1ccc(C(=O)NCCCCCCNC(=O)c2ccc(OC)cc2)cc1	-20%	0%	7	-6%	-2%	u
CCC(Sc1nc2n[nH]c(C)c2c(=N)n1-c1cccc(Cl)c1C)C(=O)N(CC)CC (stereo not drawn)	u	-9%	-7	-14%	u	u
COc1ccccc1CN1CCC(n2nccc2NC(=O)CCCc2ccccc2)CC1	u	6%	u	11%	15µM*	u
CS(=O)(=O)c1ccc(Nc2nc(C(N)c3ccccc3Cl)cs2)cc1 (stereo not drawn)	u	x	24	x	u	x
CCOc1cc(N2CCOCC2)c(OCC)cc1NC(=O)CC12CC3CC(CC(C3)C1)C2	18µM*	-8%	-10	-1%	13µM*	u
